Assay [1] has as its target Protein kinase C gamma type (Homo sapiens) (UniProt P05129). To be noted: at 1 µM.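 Note: each value is an averaged percent inhibition of the enzyme.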
The target in assay [2] is T1, Protein kinase C iota type (Homo sapiens) (UniProt P41743).
T1 sequence (whole entry): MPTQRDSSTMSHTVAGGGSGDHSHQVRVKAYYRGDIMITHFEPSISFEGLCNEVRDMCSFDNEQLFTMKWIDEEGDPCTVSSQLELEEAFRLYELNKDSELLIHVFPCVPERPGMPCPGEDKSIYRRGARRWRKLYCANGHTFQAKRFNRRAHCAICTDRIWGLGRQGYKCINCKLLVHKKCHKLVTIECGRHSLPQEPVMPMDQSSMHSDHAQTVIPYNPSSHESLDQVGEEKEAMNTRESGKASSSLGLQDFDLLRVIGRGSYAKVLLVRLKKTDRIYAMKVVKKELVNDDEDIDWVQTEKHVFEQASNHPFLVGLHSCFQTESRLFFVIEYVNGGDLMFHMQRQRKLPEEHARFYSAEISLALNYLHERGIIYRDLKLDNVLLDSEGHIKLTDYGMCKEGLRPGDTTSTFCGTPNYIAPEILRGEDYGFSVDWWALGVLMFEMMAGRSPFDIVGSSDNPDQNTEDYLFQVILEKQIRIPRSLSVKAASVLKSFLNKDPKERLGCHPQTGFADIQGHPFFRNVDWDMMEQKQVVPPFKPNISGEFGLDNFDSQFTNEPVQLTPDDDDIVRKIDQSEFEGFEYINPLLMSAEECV
To be noted: at 0.1 µM.

For assay [3], the target named is T1, Protein kinase C iota type (Homo sapiens). The note with it: at 1 µM.
The target in assay [4] is Protein kinase C theta type (Homo sapiens) (UniProt Q04759). The note with it: at 0.1 µM.
Sequence of Protein kinase C theta type (Homo sapiens) (Q04759 whole entry, looked up): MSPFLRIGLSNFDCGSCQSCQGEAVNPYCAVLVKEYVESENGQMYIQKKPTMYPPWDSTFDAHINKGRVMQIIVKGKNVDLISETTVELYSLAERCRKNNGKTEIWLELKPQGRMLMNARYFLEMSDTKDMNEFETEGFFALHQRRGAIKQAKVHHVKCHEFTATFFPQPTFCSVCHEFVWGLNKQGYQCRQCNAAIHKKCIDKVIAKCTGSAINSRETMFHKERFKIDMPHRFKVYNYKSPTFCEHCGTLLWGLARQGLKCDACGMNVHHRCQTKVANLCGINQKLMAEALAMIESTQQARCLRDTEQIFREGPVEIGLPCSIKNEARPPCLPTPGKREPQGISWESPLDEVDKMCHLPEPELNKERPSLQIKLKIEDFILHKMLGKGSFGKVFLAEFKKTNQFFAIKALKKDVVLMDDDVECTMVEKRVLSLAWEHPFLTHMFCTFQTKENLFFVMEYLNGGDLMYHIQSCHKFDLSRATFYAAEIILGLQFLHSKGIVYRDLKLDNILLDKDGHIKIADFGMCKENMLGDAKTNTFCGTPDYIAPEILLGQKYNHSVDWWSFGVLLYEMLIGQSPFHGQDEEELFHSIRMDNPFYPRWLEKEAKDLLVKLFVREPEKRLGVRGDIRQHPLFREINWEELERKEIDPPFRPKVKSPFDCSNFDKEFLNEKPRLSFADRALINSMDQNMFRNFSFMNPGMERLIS
Assay [5] has the same target. The note with it: at 1 µM.
For assay [6], the target named is Protein kinase C beta type (Homo sapiens) (UniProt P05771). To be noted: at 0.1 µM.
Sequence of Protein kinase C beta type (Homo sapiens) (P05771 2-671 limits assumed): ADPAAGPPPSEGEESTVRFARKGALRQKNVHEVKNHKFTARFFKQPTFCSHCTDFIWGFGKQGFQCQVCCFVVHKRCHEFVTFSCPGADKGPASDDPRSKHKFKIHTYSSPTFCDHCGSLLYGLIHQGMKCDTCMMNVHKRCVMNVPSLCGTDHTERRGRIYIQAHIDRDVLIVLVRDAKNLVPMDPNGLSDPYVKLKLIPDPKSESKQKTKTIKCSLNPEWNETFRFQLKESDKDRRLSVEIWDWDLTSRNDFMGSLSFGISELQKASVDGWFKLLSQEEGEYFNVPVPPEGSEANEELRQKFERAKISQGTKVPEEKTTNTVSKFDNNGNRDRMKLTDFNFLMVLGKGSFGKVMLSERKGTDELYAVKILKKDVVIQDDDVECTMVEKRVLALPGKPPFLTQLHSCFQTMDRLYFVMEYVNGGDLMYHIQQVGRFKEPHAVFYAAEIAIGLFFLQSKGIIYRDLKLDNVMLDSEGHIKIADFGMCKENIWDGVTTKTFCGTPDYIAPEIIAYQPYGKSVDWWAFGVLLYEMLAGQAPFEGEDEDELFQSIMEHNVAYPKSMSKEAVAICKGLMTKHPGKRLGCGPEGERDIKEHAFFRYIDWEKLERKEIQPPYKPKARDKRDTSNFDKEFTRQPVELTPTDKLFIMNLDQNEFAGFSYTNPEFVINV
Assay [7] shares this target. To be noted: at 1 µM.
Assay [8] concerns the target T2, Serine/threonine-protein kinase D1 (Homo sapiens) (UniProt Q15139).
T2 sequence (whole entry): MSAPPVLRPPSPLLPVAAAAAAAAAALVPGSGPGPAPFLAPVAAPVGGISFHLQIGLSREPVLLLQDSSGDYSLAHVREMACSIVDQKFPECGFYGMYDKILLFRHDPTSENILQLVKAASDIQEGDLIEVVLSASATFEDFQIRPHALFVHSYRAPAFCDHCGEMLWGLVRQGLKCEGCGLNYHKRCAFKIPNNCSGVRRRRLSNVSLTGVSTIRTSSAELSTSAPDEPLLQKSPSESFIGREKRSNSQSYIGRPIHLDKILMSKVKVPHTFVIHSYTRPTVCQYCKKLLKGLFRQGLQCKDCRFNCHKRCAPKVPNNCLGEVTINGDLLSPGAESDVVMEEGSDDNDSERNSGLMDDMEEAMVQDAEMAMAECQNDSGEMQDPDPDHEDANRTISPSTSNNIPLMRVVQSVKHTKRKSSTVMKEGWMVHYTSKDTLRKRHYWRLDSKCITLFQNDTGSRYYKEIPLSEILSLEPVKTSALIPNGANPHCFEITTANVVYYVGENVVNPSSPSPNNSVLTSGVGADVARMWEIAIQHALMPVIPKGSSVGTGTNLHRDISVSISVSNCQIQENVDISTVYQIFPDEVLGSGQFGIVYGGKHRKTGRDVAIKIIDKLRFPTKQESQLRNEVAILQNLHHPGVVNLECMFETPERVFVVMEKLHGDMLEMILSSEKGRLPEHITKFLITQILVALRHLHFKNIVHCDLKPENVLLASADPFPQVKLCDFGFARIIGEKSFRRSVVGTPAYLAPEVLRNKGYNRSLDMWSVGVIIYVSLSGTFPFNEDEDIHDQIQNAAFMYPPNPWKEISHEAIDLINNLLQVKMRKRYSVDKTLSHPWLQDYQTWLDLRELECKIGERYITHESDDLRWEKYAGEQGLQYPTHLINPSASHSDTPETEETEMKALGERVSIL
To be noted: at 0.1 µM.

In assay [9] the target is T2, Serine/threonine-protein kinase D1 (Homo sapiens). To be noted: at 1 µM.
The target in assay [10] is T3, Serine/threonine-protein kinase D2 (Homo sapiens) (UniProt Q9BZL6).
T3 sequence (whole entry): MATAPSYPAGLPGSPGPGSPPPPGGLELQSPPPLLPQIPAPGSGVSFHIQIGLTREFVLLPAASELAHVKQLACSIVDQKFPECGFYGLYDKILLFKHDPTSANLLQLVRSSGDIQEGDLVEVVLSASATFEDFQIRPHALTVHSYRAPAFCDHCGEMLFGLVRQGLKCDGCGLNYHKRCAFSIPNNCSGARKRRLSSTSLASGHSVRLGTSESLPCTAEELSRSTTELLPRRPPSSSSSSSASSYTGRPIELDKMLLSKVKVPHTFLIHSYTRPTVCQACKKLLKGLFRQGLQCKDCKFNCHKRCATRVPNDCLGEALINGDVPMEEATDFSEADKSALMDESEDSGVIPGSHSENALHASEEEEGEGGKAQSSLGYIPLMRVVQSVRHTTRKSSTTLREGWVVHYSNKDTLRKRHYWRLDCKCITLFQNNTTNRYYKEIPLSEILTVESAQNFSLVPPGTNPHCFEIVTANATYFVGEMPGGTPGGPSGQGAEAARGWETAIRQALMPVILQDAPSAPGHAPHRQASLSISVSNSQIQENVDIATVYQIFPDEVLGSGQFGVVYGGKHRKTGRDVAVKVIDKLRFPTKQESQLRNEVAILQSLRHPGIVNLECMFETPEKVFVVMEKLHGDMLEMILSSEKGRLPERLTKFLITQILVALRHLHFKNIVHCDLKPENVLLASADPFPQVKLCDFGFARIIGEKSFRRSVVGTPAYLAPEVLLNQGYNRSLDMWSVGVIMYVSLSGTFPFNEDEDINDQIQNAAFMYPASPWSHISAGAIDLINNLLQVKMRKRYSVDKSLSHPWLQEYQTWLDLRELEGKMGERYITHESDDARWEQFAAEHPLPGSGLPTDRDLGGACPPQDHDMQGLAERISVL
To be noted: at 0.1 µM.

Assay [11] addresses T3, Serine/threonine-protein kinase D2 (Homo sapiens). To be noted: at 1 µM.
Assay [12] deals with T4, Serine/threonine-protein kinase D3 (Homo sapiens) (UniProt O94806).
T4 sequence (whole entry): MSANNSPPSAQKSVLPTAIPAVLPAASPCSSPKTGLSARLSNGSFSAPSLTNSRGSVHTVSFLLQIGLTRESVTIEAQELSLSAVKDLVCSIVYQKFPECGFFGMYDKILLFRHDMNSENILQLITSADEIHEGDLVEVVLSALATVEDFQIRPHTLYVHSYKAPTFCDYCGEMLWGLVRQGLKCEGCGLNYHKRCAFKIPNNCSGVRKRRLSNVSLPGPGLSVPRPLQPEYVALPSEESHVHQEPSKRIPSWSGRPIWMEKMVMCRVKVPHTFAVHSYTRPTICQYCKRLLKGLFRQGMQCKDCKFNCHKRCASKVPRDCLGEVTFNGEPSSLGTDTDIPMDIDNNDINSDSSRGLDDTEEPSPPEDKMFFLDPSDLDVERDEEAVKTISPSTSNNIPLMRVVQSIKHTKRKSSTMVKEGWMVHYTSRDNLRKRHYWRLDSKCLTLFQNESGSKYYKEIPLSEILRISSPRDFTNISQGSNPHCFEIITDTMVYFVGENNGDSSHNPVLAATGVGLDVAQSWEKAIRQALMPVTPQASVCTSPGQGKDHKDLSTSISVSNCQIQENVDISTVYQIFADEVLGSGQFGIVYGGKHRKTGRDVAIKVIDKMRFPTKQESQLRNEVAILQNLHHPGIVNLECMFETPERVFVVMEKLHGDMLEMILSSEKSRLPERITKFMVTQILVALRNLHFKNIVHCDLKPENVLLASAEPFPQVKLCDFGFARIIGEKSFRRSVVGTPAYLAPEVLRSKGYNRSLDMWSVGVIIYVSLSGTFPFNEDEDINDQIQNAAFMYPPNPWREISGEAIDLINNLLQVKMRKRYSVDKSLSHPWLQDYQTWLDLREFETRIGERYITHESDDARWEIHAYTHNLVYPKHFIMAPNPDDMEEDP
The note with it: at 0.1 µM.

Assay [13] deals with T4, Serine/threonine-protein kinase D3 (Homo sapiens). The note with it: at 1 µM.
In assay [14] the target is T5, cGMP-dependent protein kinase 1 (Homo sapiens) (UniProt Q13976).
T5 sequence (whole entry): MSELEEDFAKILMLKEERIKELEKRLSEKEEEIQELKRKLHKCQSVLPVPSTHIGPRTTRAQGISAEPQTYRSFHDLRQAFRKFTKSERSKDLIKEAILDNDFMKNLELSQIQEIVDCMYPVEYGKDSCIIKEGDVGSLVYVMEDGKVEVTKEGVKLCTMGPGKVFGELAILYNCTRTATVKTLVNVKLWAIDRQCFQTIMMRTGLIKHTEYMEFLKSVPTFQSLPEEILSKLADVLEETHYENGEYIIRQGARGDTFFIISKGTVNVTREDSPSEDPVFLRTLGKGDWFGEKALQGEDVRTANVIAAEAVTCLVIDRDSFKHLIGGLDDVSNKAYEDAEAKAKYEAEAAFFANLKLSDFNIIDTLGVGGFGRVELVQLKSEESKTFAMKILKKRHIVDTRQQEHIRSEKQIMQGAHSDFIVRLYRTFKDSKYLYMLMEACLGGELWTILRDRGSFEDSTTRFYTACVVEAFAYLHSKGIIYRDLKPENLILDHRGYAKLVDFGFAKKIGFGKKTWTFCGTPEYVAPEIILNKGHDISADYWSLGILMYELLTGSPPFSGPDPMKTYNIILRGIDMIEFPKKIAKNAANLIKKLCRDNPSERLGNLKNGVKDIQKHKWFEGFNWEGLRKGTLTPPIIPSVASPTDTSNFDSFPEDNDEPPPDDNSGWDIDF
To be noted: at 0.1 µM.

In assay [15] the target is T5, cGMP-dependent protein kinase 1 (Homo sapiens). The note with it: at 1 µM.
Assay [16] has as its target T6, cGMP-dependent protein kinase 2 (Homo sapiens) (UniProt Q13237).
T6 sequence (whole entry): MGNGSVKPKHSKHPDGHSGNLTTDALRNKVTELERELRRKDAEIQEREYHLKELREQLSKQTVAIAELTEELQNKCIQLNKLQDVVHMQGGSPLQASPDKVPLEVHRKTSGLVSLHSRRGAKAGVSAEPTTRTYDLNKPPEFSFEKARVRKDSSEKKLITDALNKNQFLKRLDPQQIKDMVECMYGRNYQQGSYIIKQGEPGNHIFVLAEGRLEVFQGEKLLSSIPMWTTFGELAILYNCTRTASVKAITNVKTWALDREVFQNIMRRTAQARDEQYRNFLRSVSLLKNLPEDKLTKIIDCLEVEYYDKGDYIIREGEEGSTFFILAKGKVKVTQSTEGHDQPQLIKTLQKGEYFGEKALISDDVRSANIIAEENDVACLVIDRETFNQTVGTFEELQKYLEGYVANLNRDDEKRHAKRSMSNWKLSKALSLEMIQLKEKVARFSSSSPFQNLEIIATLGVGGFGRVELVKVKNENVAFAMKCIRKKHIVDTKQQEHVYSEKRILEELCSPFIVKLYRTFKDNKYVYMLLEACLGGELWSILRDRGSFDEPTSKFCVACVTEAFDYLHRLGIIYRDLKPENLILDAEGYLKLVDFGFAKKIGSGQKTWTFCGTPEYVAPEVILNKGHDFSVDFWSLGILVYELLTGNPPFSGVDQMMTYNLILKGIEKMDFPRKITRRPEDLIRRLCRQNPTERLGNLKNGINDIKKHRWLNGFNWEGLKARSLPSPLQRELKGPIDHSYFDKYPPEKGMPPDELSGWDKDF
The note with it: at 0.1 µM.

Assay [17] deals with T6, cGMP-dependent protein kinase 2 (Homo sapiens). To be noted: at 1 µM.
Assay [18] has as its target T7, cAMP-dependent protein kinase catalytic subunit PRKX (Homo sapiens) (UniProt P51817).
T7 sequence (whole entry): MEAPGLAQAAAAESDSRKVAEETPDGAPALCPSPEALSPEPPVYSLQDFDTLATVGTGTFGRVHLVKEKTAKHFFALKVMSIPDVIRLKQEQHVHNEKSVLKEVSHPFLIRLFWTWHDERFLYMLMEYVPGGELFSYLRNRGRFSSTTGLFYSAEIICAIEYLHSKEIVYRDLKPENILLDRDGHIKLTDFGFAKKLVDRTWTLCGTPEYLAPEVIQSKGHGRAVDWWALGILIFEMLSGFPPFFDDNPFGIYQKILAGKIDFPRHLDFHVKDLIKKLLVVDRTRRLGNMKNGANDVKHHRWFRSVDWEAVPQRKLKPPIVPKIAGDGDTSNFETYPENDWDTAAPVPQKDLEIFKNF
The note with it: at 0.1 µM.

For assay [19], the target named is T7, cAMP-dependent protein kinase catalytic subunit PRKX (Homo sapiens). The note with it: at 1 µM.
Assay [20] deals with Rho-associated protein kinase 1 (Homo sapiens) (UniProt Q13464). The note with it: at 0.1 µM.
Sequence of Rho-associated protein kinase 1 (Homo sapiens) (Q13464 2-1354 limits assumed): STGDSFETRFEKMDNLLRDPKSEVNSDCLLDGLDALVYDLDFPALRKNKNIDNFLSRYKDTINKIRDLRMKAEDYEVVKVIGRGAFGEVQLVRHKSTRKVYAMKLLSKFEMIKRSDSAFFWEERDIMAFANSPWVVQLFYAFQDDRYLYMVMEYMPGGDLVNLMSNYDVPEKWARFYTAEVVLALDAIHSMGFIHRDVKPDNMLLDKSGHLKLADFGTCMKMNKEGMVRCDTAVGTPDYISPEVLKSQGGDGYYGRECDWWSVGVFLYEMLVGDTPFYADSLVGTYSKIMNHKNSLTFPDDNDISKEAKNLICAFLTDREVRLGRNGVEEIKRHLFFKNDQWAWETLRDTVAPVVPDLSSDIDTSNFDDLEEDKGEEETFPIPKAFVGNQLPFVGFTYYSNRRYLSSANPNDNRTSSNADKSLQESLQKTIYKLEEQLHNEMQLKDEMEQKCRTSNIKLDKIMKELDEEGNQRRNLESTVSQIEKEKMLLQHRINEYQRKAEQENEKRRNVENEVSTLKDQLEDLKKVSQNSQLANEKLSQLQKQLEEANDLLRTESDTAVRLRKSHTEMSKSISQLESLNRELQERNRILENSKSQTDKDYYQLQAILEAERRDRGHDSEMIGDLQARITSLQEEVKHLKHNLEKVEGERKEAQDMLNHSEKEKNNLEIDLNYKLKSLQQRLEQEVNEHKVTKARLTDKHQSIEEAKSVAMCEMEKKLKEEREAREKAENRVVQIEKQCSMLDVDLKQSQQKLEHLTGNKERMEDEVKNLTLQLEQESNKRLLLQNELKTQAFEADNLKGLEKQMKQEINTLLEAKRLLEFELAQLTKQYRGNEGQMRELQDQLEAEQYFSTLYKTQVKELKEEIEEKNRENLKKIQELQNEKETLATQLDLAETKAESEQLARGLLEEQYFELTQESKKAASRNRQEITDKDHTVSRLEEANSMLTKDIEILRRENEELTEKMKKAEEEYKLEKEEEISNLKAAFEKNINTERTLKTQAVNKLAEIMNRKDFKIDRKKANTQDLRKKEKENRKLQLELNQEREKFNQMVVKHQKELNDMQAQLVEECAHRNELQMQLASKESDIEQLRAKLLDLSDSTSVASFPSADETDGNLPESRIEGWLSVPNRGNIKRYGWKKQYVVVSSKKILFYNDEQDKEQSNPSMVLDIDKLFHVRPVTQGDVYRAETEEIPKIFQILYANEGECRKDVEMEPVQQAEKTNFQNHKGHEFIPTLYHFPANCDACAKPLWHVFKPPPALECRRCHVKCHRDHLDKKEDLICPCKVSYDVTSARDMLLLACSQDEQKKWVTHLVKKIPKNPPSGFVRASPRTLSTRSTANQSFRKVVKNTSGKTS

Molecules are shown by their SMILES.

What is called inhibition is the relative decrease from the control value, in per cent. `CC(C)COC(=O)c1ccc2c(c1)/C(=C/Nc1ccc(S(N)(=O)=O)cc1)C(=O)N2`: the inhibition was 9.06% in assay [1]; -0.44% in assay [2]; 1.73% in [3]; 2.36% in [4]; 7.78% in assay [5]; 3.37% in assay [6]. In addition, the inhibition in assay [7] was 6.47%; in assay [8] it was 4.18%; in [9] it was 56%; in [10], 4.41%; in assay [11], 62.1%; in assay [12] it was 1.74%. In addition, the inhibition amounted to 46.3% in [13]; 4.93% in [14]; 14.3% in [15]; 11% in assay [16]; 54.4% in assay [17]; 6.36% in [18]. Also, the inhibition in assay [19] was 13.5%; in assay [20] it was 4.52%.
Turning to `COc1cc(Nc2nccc(Nc3ccc4c(C)n[nH]c4c3)n2)cc(OC)c1OC`, the inhibition in assay [1] was 5.39%; in assay [2], 1.08%; in assay [3], 3.92%; in assay [4], 1.17%; in assay [5] it was -0.29%; in assay [6], 2.72%. The inhibition in assay [7] was determined as 6.67%; in [8], 2.61%; in [9], 2.11%; in assay [10], 1.03%; in assay [11] it was 2.94%; in assay [12] it was 1.3%. Further, the inhibition in [13] stood at 2.54%; in assay [14], 3.29%; in assay [15] it was 3.61%; in [16] it was 2.12%; in [17] it was 2.71%; in assay [18], 0.71%. In addition, the inhibition was -0.26% in assay [19] and 2.06% in assay [20].
